Laboratory results as given in PubChem BioAssay.
A number with no mark means an inactive call. This is one part of the list. The source made the active and inactive calls.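 The calls were made as follows, unless noted: active = inhibition above a limit from the primary screen, the mean over all compounds plus 3 SD (cut at about 19% in these data); inactive = the rest.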

Experiments:
[1] = reduced OD of T4-infected AddAB+ E. coli – absorbance, E. coli V3065, T4 phage, triplicate, AddAB inhibitor project, confirmation (AID 488942;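 active = mean inhibition above a set limit taken from the earlier primary screen, cut at about 13% in these data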;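 also: higher means less bacterial growth since AddAB block lets phage replicate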); conditions: E. coli V3065 expressing H. pylori AddAB, at 11.9 µM, hits give high values, T4 phage with gene 2 nonsense mutations
[2] = reduced OD of phage-infected RecBCD+ V66 E. coli – absorbance, mutant T4 phage, counter-screen for AddAB inhibitor project (AID 488955;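 active = mean inhibition above the mean of solvent-only control wells plus 3 SD, cut at about 4% in these data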;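 also: optical density read after an 18 h incubation at 37 °C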); conditions: OD growth, at 11.9 µM, hits give high values
[3] = bacterial growth inhibitors – absorbance, counter-screen for AddAB inhibitor project, confirmation (AID 488956; in the data active = inhibition above about 25%); conditions: bacterial viability, absorbance (AddAB counterscreen); at 11.9 µM; hits give high values
[4] = reduced OD of V66 E. coli with T4 gene 2 phage – absorbance, RecBCD inhibitor project, confirmation (AID 651982;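 active = mean inhibition over triplicates exceeding the hit threshold derived in the original primary screen, cut at about 11% in these data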); conditions: E. coli V66 + T4 2- phage, growth OD; at 11.9 µM; hits give high values
[5] = bacterial growth inhibition – absorbance, high throughput, counter-screen for RecBCD inhibitor project (AID 651983; in the data active = inhibition above about 20%;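 also: E. coli strain V66 grown with compound alone and no phage infection; 0% = bacteria with DMSO vehicle only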); conditions: E. coli viability, absorbance (OD) growth; at 11.9 µM; hits give high values
[6] = reduced optical density, T4-challenged addAB+ bacteria – absorbance, E. coli V3065, T4 phage, counter-screen for RecBCD inhibitor project, confirmation (AID 651984;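 active = mean inhibition above the solvent-only control wells' mean plus 3 SD, cut at about 22% in these data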;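 also: higher means less bacterial growth from phage killing when AddAB is blocked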); conditions: E. coli expressing H. pylori AddAB + T4 phage, OD growth; at 11.9 µM; hits give high values; gene 2 mutant T4, recBCD-deleted host
[7] = test system: Fam108b (Abhd17b) serine hydrolase [Mus musculus]; test: inhibition of Fam108b (Abhd17b) hydrolase – biochemical, fluorescence polarization, triplicate, counter-screen for RBBP9 inhibitor project, confirmation (AID 1978); conditions: recombinant Fam108b, FP-Rh probe fluorescence polarization; at 9.51 µM; hits give high values;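 also: 0% = median of active Fam108b wells and 100% = catalytically dead S170A mutant; inhibitors free the probe so polarization falls as inhibition rises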
[8] = molecular target: Bcl-2-like protein 1 (Homo sapiens) (UniProt Q07817); test: Bcl-xL BH3-peptide displacement, hit confirmation – biochemical, fluorescence polarization, counter-screen for MCL1 inhibitor project (AID 2166;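 active = inhibition above a cutoff equal to the mean inhibition of all tested compounds plus 3 SD, cut at about 30% in these data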); conditions: GST-Bcl-xL / FITC-Bim BH3 peptide FP binding; at 10.9 µM; hits give high values
[9] = molecular target: Induced myeloid leukemia cell differentiation protein Mcl-1 (Homo sapiens) (UniProt Q07820); test: MCL1-BIM peptide interaction disruptors – biochemical, fluorescence polarization, triplicate, confirmation (AID 2168;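 active = inhibition above the average of all tested compounds plus 3 SD, cut at about 40% in these data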;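 also: 0% = DMSO wells and 100% = unlabeled Bim-BH3 control peptide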); conditions: GST-MCL1 / FITC-Bim-BH3 fluorescence polarization; at 10.9 µM; hits give high values
[10] = molecular target: Protein phosphatase methylesterase 1 (Homo sapiens) (UniProt Q9Y570); test: human PME-1 methylesterase inhibition confirmation – biochemical, fluorescence polarization, FP-Rh probe, triplicate (AID 2171;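 active = inhibition above the hit cutoff set in the earlier primary screen, cut at about 27% in these data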;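 also: 0% = enzyme with DMSO and 100% = wells lacking PME-1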); conditions: recombinant PME-1, FP-Rh probe fluorescence polarization; at 5.9 µM; hits give high values
[11] = molecular target: (Lyso)-N-acylphosphatidylethanolamine lipase (Mus musculus) (UniProt Q8VD66); test: mouse ABHD4 hydrolase blockers, triplicate – biochemical, fluorescence polarization, confirmation (AID 720658;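 active = mean inhibition across replicates above the hit cutoff set in the primary screen, cut at about 30% in these data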;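 also: 0% = wild-type ABHD4 with DMSO and 100% = catalytically dead S159A mutant with DMSO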); conditions: purified mABHD4, FP-Rh probe fluorescence polarization; at 8.92 µM; hits give high values
[12] = molecular target: Glutathione S-transferase omega-1 (Homo sapiens) (UniProt P78417); test: recombinant GSTO1 blockers, retest – biochemical, fluorescence polarization, triplicate, counter-screen for RBBP9 inhibitor project, confirmation (AID 2176;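 active = inhibition above the primary screen's cutoff, its mean inhibition plus 3 SD, cut at about 35% in these data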;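 also: loss of polarization as inhibitors block binding of rhodamine sulfonate ester activity probe; 0% = GSTO1 with DMSO and 100% = wells lacking GSTO1 enzyme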); conditions: recombinant GSTO1, probe fluorescence polarization; at 5.96 µM; hits give high values
[13] = molecular target: Photoreceptor-specific nuclear receptor (Homo sapiens) (UniProt Q9Y5X4); test: corepressor-releasing ligands of human NR2E3 – biochemical, TR-FRET, confirmation (AID 2379; in the data active = activation above about 20%); conditions: cell-free NR2E3 corepressor release, 5 h, at 3.98 µM, hits give high values
[14] = molecular target: Platelet-activating factor acetylhydrolase (Homo sapiens) (UniProt Q13093); test: inhibition of plasma PAF acetylhydrolase – biochemical, fluorescence polarization, human, confirmation (AID 463230;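 active = mean inhibition of the triplicate above the hit cutoff set for the earlier primary screen, cut at about 25% in these data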;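 also: 0% = enzyme with DMSO and 100% = wells lacking pPAFAH enzyme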); conditions: recombinant pPAFAH, FP-Rh probe fluorescence polarization; at 3.39 µM; hits give high values
[15] = molecular target: Protein-arginine deiminase type-4 (Homo sapiens) (UniProt Q9UM07); test: protein arginine deiminase 4 blockade, retest – biochemical, fluorescence polarization, confirmation (AID 488796;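 active = mean inhibition across replicates above the hit cutoff set by the earlier primary screen, cut at about 15% in these data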;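 also: inhibitors block active-site labeling by the probe so polarization falls; 0% = PAD4 with probe and DMSO and 100% = probe without PAD4 enzyme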); conditions: recombinant PAD4, RCA probe fluorescence polarization; at 6.36 µM; hits give high values
[16] = molecular target: Peroxisome proliferator-activated receptor gamma (Homo sapiens) + Nuclear receptor corepressor 2 (Homo sapiens) (UniProt P37231+Q9Y618); test: agonists of PPARg-NCOR2 corepressor interaction, counter-screen for NR2E3 agonist project, biochemical, TR-FRET (AID 504787; in the data active = inhibition above about 20%;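 also: 0% = DMSO vehicle and 100% = wells without protein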); conditions: TR-FRET PPARg-NCOR2 coregulator interaction, at 3.98 µM, hits give high values
[17] = BSA probe fluorescence interference – biochemical, TAMRA-labeled BSA, counter-screen for TCR-CD3 interaction inhibitor project (AID 652035; in the data active = inhibition above about 23%;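 also: 0% = buffer low control and 100% = reference high control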); conditions: TAMRA-labeled BSA probe fluorescence counterscreen; at 9.4 µM; hits give high values
[18] = test system: T-cell receptor (TCR)-CD3 interaction, human; test: blockers of TCR binding to CD3 – biochemical, fluorescence, TAMRA-labeled TCR probe, confirmation (AID 652036; in the data active = inhibition above about 19%); conditions: TAMRA-labeled TCR probe fluorescence binding assay; at 9.4 µM; hits give high values
[19] = suppression of KLF5 promoter-driven luciferase – DLD-1 cells, luminescence, confirmation (AID 1834;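 active = inhibition above a set limit taken from the earlier primary screen, cut at about 63% in these data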;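 also: 0% = DMSO wells and 100% = LY294002 at 200 µM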); conditions: DLD-1 KLF5 promoter firefly luciferase reporter, at 4 µM, hits give high values
[20] = IEC-6 intestinal cell killing – luminescence, triplicate, cytotoxicity control for KLF5 inhibitor project (AID 1905; in the data active = inhibition above about 23%;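 also: cells exposed to compounds for 48 hours before viability read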); conditions: IEC-6 rat intestinal cells, viability luminescence; at 4 µM; hits give high values
[21] = molecular target: Oxysterols receptor LXR-beta (Homo sapiens) (UniProt P55055); test: nonspecific reporter activation via LXR – cell-based, luminescence, HEK293, H. contortus campaign, counter-screen for hcDAF-12 agonist project, confirmation (AID 743027;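 active = mean percent activation of the reporter above a cutoff set as the average over tested compounds plus their standard deviation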); conditions: HEK293 Gal4-LXR tk-luc reporter, 24 h, at 6.8 µM, hits give high values, normalized: DMSO 0%, positive control 100%
[22] = test system: Nuclear hormone receptor DAF-12 (Haemonchus contortus); test: hcDAF-12 luciferase reporter activation, retest – cell-based, luminescence, HEK293, lit1-tk-luc, triplicate, confirmation (AID 743032;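 active = mean activation across triplicate tests above the threshold derived from the earlier primary screen, cut at about 5.5% in these data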;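 also: 0% = DMSO only wells and 100% = 3 µM Δ7-dafachronic acid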); conditions: HEK293 hcDAF-12 lit1-tk-luc reporter, at 6.8 µM, hits give high values, % of Δ7-dafachronic acid response
[23] = molecular target: Serine protease HTRA1 (Homo sapiens) (UniProt Q92743); test: confirming inhibition of human HTRA1 – biochemical, fluorescence polarization, confirmation (AID 540248;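 active = mean inhibition over three repeats above a set limit taken from the earlier primary screen, cut at about 37% in these data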;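 also: 0% = HTRA1 with DMSO and 100% = wells lacking HTRA1; inhibitors block probe binding so polarization drops and inhibition rises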); conditions: recombinant HTRA1, FP-rhodamine activity-based probe, at 5.96 µM, hits give high values

Chain of Platelet-activating factor acetylhydrolase (Homo sapiens) (Q13093 whole entry, looked up): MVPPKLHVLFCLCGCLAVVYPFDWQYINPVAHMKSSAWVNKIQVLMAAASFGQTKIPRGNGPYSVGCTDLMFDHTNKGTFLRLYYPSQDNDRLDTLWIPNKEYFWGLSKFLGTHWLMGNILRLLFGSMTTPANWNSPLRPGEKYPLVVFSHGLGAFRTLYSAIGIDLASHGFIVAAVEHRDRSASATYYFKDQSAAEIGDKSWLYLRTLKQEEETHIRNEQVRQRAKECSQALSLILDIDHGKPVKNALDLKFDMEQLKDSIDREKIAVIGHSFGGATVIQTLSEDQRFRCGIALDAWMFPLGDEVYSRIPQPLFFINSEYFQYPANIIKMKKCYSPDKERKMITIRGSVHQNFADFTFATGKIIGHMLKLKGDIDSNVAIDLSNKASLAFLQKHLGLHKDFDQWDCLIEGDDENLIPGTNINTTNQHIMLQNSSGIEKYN
Chain of Induced myeloid leukemia cell differentiation protein Mcl-1 (Homo sapiens) (Q07820 whole entry, looked up): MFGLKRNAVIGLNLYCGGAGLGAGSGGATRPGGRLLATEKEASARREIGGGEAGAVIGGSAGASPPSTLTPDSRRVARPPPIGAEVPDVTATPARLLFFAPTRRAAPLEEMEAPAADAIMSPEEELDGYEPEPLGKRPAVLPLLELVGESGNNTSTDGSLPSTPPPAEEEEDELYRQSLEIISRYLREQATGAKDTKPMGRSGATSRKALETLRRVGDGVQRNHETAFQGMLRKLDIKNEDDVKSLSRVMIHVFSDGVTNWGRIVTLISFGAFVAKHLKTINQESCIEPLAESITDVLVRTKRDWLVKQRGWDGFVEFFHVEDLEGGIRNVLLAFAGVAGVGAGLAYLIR
Chain of Bcl-2-like protein 1 (Homo sapiens) (Q07817 whole entry, looked up): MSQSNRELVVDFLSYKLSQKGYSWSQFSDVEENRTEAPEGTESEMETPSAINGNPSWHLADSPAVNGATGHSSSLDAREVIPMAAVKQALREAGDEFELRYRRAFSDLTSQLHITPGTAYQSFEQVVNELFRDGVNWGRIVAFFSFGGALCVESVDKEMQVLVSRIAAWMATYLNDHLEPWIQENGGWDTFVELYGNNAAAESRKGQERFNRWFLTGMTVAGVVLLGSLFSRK
Chain of Protein phosphatase methylesterase 1 (Homo sapiens) (Q9Y570 whole entry, looked up): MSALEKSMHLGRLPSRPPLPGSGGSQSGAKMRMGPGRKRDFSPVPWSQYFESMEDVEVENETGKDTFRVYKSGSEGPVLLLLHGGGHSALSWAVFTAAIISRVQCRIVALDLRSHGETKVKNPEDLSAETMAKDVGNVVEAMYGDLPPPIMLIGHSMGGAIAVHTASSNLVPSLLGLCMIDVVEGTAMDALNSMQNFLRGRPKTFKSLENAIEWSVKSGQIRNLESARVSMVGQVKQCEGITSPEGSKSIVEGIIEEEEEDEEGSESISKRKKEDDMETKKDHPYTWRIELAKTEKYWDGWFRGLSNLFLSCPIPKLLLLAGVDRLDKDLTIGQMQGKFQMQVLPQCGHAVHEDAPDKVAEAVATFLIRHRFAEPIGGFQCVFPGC
Chain of Glutathione S-transferase omega-1 (Homo sapiens) (P78417 whole entry, looked up): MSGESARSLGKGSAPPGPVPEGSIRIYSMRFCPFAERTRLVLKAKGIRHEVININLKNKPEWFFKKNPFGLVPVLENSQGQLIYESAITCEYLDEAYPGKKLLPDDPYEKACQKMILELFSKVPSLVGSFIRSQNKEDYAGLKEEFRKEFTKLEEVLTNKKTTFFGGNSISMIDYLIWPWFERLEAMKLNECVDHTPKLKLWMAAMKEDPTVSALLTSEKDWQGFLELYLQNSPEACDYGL
Chain of (Lyso)-N-acylphosphatidylethanolamine lipase (Mus musculus) (Q8VD66 whole entry, looked up): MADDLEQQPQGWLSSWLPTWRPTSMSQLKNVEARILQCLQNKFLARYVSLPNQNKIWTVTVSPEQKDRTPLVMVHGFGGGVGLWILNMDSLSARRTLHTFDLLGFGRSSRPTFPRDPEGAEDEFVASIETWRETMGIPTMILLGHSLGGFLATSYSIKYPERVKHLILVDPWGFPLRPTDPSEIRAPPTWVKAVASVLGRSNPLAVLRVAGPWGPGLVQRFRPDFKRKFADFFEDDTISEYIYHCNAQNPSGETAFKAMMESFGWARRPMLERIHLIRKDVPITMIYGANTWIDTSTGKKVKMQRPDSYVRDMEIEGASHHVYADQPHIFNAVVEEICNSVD
Chain of Oxysterols receptor LXR-beta (Homo sapiens) (P55055 whole entry, looked up, the tested form may be a part): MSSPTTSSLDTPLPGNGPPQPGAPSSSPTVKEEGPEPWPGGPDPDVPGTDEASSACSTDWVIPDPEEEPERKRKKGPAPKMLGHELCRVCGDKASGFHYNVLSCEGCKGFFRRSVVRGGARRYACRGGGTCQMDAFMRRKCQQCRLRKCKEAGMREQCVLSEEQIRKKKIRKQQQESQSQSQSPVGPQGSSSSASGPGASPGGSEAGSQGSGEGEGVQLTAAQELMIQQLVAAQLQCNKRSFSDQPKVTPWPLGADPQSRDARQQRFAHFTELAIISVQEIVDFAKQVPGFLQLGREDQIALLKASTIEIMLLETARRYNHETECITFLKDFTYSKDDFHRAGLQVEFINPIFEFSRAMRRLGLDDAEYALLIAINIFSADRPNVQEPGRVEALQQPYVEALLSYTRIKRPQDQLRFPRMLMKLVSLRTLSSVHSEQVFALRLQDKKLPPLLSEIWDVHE
Chain of Photoreceptor-specific nuclear receptor (Homo sapiens) (Q9Y5X4 whole entry, looked up): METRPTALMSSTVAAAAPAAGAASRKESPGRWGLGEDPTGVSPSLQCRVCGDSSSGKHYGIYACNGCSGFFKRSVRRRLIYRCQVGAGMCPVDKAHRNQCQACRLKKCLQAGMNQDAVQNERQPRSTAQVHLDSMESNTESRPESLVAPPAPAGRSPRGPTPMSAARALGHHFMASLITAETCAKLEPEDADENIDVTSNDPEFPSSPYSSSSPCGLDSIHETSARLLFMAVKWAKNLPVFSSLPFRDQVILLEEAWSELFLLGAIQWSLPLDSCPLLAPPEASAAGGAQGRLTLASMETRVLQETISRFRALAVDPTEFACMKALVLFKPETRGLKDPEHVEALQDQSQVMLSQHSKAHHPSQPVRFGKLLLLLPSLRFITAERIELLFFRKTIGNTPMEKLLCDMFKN
Chain of Protein-arginine deiminase type-4 (Homo sapiens) (Q9UM07 whole entry, looked up): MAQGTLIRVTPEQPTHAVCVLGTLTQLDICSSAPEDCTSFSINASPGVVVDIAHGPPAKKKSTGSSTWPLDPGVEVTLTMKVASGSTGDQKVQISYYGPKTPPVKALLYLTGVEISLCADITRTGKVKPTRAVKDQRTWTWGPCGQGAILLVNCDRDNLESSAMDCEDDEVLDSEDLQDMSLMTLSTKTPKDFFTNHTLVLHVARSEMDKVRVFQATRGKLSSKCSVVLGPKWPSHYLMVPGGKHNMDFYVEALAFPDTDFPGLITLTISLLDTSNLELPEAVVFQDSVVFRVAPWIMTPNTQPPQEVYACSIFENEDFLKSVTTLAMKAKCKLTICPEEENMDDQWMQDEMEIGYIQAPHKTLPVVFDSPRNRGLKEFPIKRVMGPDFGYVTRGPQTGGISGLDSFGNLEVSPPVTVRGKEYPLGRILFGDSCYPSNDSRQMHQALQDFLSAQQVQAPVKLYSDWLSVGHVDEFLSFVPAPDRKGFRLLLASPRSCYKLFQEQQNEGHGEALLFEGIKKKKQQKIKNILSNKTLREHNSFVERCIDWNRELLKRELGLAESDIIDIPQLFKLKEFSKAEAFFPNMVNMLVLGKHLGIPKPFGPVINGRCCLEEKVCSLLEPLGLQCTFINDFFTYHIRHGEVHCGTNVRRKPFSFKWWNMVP

Compound: Cc1cccc(NC(=O)c2ccc([N+](=O)[O-])o2)c1
- inhibition [1]: 98% (active)
- inhibition [2]: 11.9% (active)
- inhibition [3]: 34.5% (active)
- inhibition [4]: 7.5%
- inhibition [5]: 8.19%
- inhibition [6]: 66.8% (active)

Compound: Cc1[nH]n(C(N)=S)c(=O)c1N=Nc1ccc(Cl)cc1Cl
- inhibition [7]: 22.4% (active)

Compound: COC(=O)c1cc(OCC(=O)NC2CCCc3ccccc32)cc(C(=O)OC)c1 (stereo not drawn)
- inhibition [8]: 16.3%
- inhibition [9]: 28.4%

Compound: Cc1cccc(-c2nc(Nc3ccc(O)cc3)c3ccccc3n2)c1
- inhibition [7]: 17.7%
- inhibition [10]: -0.9%

Compound: O=C(NNc1c2ccccc2nc2ccccc12)c1cc2ccccc2cc1O
- inhibition [7]: 51.3% (active)
- inhibition [10]: -6.46%
- inhibition [11]: 41% (active)

Compound: COCCNC(=O)Nc1ccc2nc(-c3ccco3)c(-c3ccco3)nc2c1
- inhibition [7]: 17.4%
- inhibition [8]: 104% (active)
- inhibition [9]: 136% (active)
- inhibition [12]: 64.7% (active)
- activation (reported as inhibition) [13]: -0.99%
- inhibition [14]: 33.1% (active)
- inhibition [15]: 1.02%
- inhibition [16]: -6.1%
- inhibition [17]: -14.8%
- inhibition [18]: 41.6% (active)

Compound: Nc1ccc2nn(-c3ccc(Cl)cc3)nc2c1
- inhibition [19]: -145%
- inhibition [20]: 4.57%
- activation [21]: 1.78%
- activation [22]: 9.23% (active)

Compound: Cc1ccc(NS(=O)(=O)c2ccc(N/N=C/c3ccccc3OCC(=O)O)c([N+](=O)[O-])c2)c(C)c1
- inhibition [7]: 17.7%
- inhibition [10]: 74.8% (active)
- inhibition [14]: 84.3% (active)
- inhibition [23]: 50.2% (active)

Compound: COc1ccc(-c2nc(CS(=O)CC(=O)NCc3ccccn3)c(C)o2)cc1 (stereo not drawn)
- inhibition [7]: 23.4% (active)
- inhibition [8]: 96.8% (active)
- inhibition [9]: 125% (active)

Compound: Cc1ccc(-c2nc3c(cnn3-c3ccccc3)c(=O)o2)cc1
- inhibition [7]: 16.2%

Compound: O=[N+]([O-])c1cc(Cl)cc(/C=N/NC(=S)Nc2cc(S(=O)(=O)N3CCOCC3)ccc2Cl)c1O
- inhibition [7]: 46.8% (active)
- inhibition [8]: 24.4%
- inhibition [9]: 42.4% (active)
- inhibition [23]: 125% (active)
- inhibition [17]: -14.9%
- inhibition [18]: 38.1% (active)
- inhibition [11]: 77.1% (active)

Compound: Oc1oc(-c2ccccc2Br)nc1/C=N/c1ccccn1
- inhibition [7]: 68.7% (active)

Compound: COc1ccc(OC)c(Nc2nc(-c3ccc(O)c(O)c3)cs2)c1
- inhibition [7]: -20.9%
- inhibition [12]: 2.96%
- inhibition [14]: 50.8% (active)

Compound: C/C(=C\c1ccco1)C1Nc2cccc3cccc(c23)N1
- inhibition [7]: 26.3% (active)
